Source: PubChem BioAssay (NCI)
About 83,000 compounds went through this panel and 20% of them were active in at least one assay; those are over-represented in the sample as a whole.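 Percent growth is the endpoint: 0 to 100 indicates growth inhibition (40 means 60% inhibition), 0 means no net growth, and negative values indicate cell death.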 Unmarked numbers belong to inactive results. The source made the active and inactive calls. How the source made its calls: active means growth percent below 10; inactive means the rest.

Columns and labels:
Assay in all cases: NCI-60 one-dose screen, 48 h (100 = growth as untreated, 0 = no growth, -100 = all killed)
Settings in all cases: 10 µM unless noted
RPMI-8226 leukemia = tested on: RPMI-8226 leukemia
OVCAR-8 ovarian = tested on: OVCAR-8 ovarian
OVCAR-5 ovarian = tested on: OVCAR-5 ovarian
OVCAR-4 ovarian = tested on: OVCAR-4 ovarian
SK-OV-3 ovarian = tested on: SK-OV-3 ovarian
IGROV1 ovarian = tested on: IGROV1 ovarian
OVCAR-3 ovarian = tested on: OVCAR-3 ovarian
HS 578T breast = tested on: HS 578T breast
NCI/ADR-RES ovarian = tested on: NCI/ADR-RES ovarian
T-47D breast = tested on: T-47D breast

Compound	growth (RPMI-8226 leukemia)	growth (OVCAR-8 ovarian)	growth (OVCAR-5 ovarian)	growth (OVCAR-4 ovarian)	growth (SK-OV-3 ovarian)	growth (IGROV1 ovarian)	growth (OVCAR-3 ovarian)	growth (HS 578T breast)	growth (NCI/ADR-RES ovarian)	growth (T-47D breast)
COc1cc(NC(=O)c2cc3ccccc3cc2O)c(OC)cc1Cl	-48.7% (active)	7.08% (active)	2.16% (active)	38.4%	-14.9% (active)	-31% (active)	10.7%	51.7%	-20.6% (active)	4.25% (active)
CCN1C[C@@H](C)n2c(c(O)c3c(=O)n(Cc4ccc(F)c(Cl)c4)nc(C(=O)NC)c32)C1=O	19.4%	22%	88.6%	80.2%	43.5%	28.7%	38.1%	16.7%	15.3%	27%
CCC(=O)Nc1ccccc1C#C/C=C\C#Cc1ccccc1C(F)(F)F	100%	106%	53.8%	85.8%	52.3%	-21.8% (active)	70.2%	17.1%	27.2%	65.4%
Cc1nnc(Nc2ccc(NC(=O)Nc3ccc(Cl)cc3)cc2)c2ccccc12	-11.9% (active)	31.4%	72.8%	42.6%	66.4%	62%	44.4%	3.43% (active)	45.1%	8.43% (active)
Cc1cc(C)n2nc(SCC(=O)Nc3sc4c(c3C(N)=O)CCC4)nc2n1	148%	112%	97.1%	122%	118%	-2.56% (active)	123%	121%	102%	109%
c1csc([C@@H]2C[C@@H]3Cc4ccc5ccccc5c4N2O3)c1	95.5%	96.9%	89.9%	87.7%	102%	105%	102%	101%	97.7%	98.8%
O=C(Nc1ccc(C2=NCCCN2)cc1)Nc1ccc(C2=NCCCN2)cc1	53.2%	89%	101%	64%	110%	110%	99.4%	79.5%	94.4%	73.6%
COc1cc(/C=C2\CCC/C(=C\c3ccc(OCC4CO4)c(OC)c3)C2=O)ccc1OCC1CO1 (stereo not given)	-2.29% (active)	0.499% (active)	86%	47.1%	20.1%	-12.6% (active)	-22.8% (active)	23.4%	56.8%	46.3%
C[n+]1c2ccccc2c(Nc2ccc(N3CCCCC3)cc2)c2[nH]c3ccccc3c21	-72.4% (active)	-87.4% (active)	-86.2% (active)	-35.3% (active)	-75.8% (active)	-97% (active)	-95.7% (active)	-69.5% (active)	-61.8% (active)	-55.7% (active)
C/C(=N\N1CC(=O)NC1=O)c1ccc([N+](=O)[O-])o1	71%	98.2%	111%	105%	109%	99.6%	102%	108%	93.7%	102%
O[C@@H]1Cc2ccc3ccccc3c2N[C@H](c2ccoc2)C1	103%	101%	100%	99.1%	102%	109%	115%	104%	103%	93.8%
O=C1/C(=C/c2ccc([N+](=O)[O-])o2)Oc2ccc(Br)cc21	84.2%	6.99% (active)	105%	5.15% (active)	92.1%	-17.9% (active)	-43.1% (active)	106%	98.3%	58%
COC(=O)[C@]12CC[C@@H](C)[C@H](C)[C@@H]1C1=CC[C@@H]3[C@@]4(C)C[C@@H](OC(=O)c5ccco5)[C@H](O)[C@@](C)(CO)[C@@H]4[C@H](O)C[C@@]3(C)[C@]1(C)CC2	-64.7% (active)	-76.1% (active)	-85.3% (active)	-67.9% (active)	-97.2% (active)	-65% (active)	-93.8% (active)	-39.9% (active)	-80.6% (active)	-68.3% (active)
